# Bioassay records as filed in PubChem.
# Shown are actives, neighbours in structure and some others; about 18% of the full set was active somewhere.
# Six1-Eya2 blk: qHTS Assay for Inhibitors of the Six1/Eya2 Interaction | activity change, % (concentration not given with the values) | AlphaScreen GST-Six1/His-Eya2 binding, biochemical; stronger effect = lower value | AID 651725, 2012 | Homeobox protein SIX1 (Homo sapiens) + Protein phosphatase EYA2 (Homo sapiens), … | 360,000 tested, 0.56% active; in the data active means activity change below about -65%; inconclusive means mostly about -30% to -63%
#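 Compounds are tested against tagged Six1 and Eya2 proteins bridged by glutathione donor and nickel acceptor beads; after a one-hour incubation at 37 °C without light, AlphaScreen emission is recorded.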
# DT40 TDP1 no CPT: qHTS for Inhibitors of human tyrosyl-DNA phosphodiesterase 1 (TDP1): qHTS in cells in absence of CPT | DT40 Tdp1-/- hTDP1 cells, no CPT, ATP luminescence, 48 h | Potency, µM (series often up to 46.2 µM), for the others: top-dose activity change, negative = growth inhibition, hits mostly inhibitors | 420,000 tested, 15% active | AID 686978, 2013; further: potency means the concentration at half of the fitted maximal effect; nearly all actives have a fitted effect of over 55% in size
#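 Camptothecin absent (DMSO only). Human TDP1-complemented DT40 knockout cells, 400 cells/well, 37 °C for minimum 48 hr; ATP measured via CellTiter-Glo, 30 min dark incubation, luminescence.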
# IL1B secr inh: qHTS for Inhibitors of Inflammasome Signaling: IL-1-beta AlphaLISA Primary Screen; AID 743279, 2014; activity change, % at 57.5 µM; 360,000 tested, 4.7% active; THP-1 LPS/ATP IL-1B secretion, AlphaLISA, 16 h; stronger effect = lower value; in the data active means activity change below about -50%; inconclusive means mostly about -30% to -49%
#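 Secreted IL-1B measured by AlphaLISA bead assay after 16 h compound exposure of THP-1 cells; compounds (final up to 57.5 uM) added 1 h before LPS (250 ng/mL) and ATP (1.25 mM) stimulation; lower signal means less secretion.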
# TDP1 cell CPT: qHTS for Inhibitors of human tyrosyl-DNA phosphodiesterase 1 (TDP1): qHTS in cells in presence of CPT. chicken DT40 Tdp1-/-;hTDP1 cells + 20 nM CPT, ATP luminescence, 48 h. Potency, µM (series often up to 46.2 µM), for the others: at the highest dose activity change, negative = growth inhibition, usual class: inhibitors. 420,000 tested, 12% active; further: potency means the concentration at half of the fitted maximal effect; nearly all actives have a fitted effect of over 55% in size
#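 Chicken DT40 Tdp1-/- cells stably complemented with human TDP1 were seeded at 400 cells/well in medium containing 20 nM camptothecin, exposed to pin-transferred compounds, and grown at 37 °C for at least 48 hr. Viability was read as ATP luminescence.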
# TDP1 block: qHTS Assay for Inhibitors of Tyrosyl-DNA Phosphodiesterase (TDP1); 350,000 tested, 0.28% active; AID 485290, 2010; recombinant TDP1, AlphaScreen DNA substrate cleavage; Tyrosyl-DNA phosphodiesterase 1 (Homo sapiens), Q9NUW8; Potency, µM (doses to about 130 µM), for inactives: at the highest dose activity change, negative = inhibition, most hits filed as inhibitors; further: potency means the concentration at half of the fitted maximal effect; nearly all actives have a fitted effect of over 40% in size
#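 Compounds were preincubated with Tdp1 (1 nM final) for 15 min at room temperature before substrate (15 nM final) started a 5 min reaction; beads (10 ug/ml final) were then added for 10 min before AlphaScreen detection.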
# CtBP-E1A blk: qHTS Assay for Inhibitors of the CtBP/E1A Interaction | activity change, % (test concentration not listed) | CtBP / adenovirus E1A interaction (AlphaScreen) | AlphaScreen GST-E1A/His-CtBP binding, 1536-well; stronger effect = lower value | 340,000 tested, 0.49% active; in the data active means activity change below about -65%; inconclusive means mostly about -30% to -63%
#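 GST-E1A and His-tagged CtBP (125 nM each as 5X stock) were preincubated with pin-transferred compound for 2 h at 37 °C in the dark, then glutathione donor and nickel acceptor beads were added for 1 h before AlphaScreen reading.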
# * = called active by the depositor; i = inactive; ? = inconclusive; nt = no result shown; [ ] = dose if it differs, or a comment. Unless noted, the call rests on the fitted dose curve; in most records, active means well fitted curve in the direction sought with a large enough effect; inconclusive means small, poorly fitted or top-dose-only effect, or another doubt; inactive means no such curve, though single readings can be large; an effect the other way counts as inactive or inconclusive. On the % scale 0 is the no-effect control and ±100 the full control effect.
SMILES,Six1-Eya2 blk,DT40 TDP1 no CPT,IL1B secr inh,TDP1 cell CPT,TDP1 block,CtBP-E1A blk
N#CC(=C(O)COC(=O)CCCNC(=O)c1ccc(Cl)cc1)c1nc2ccccc2[nH]1,-12,-18%,-97*,?,nt,-18
CC(=NNC(=S)SCc1ccccc1)c1ccccn1,0,0.041µM*,-3,0.052µM*,nt,2
Nc1nc(-c2ccc(C(=O)O)cc2)cs1,-4,-7%,11,14%,-8%,nt
CCOc1cc(N2CCOCC2)c(OCC)cc1NC(=O)CN1CCc2ccccc2C1,?,18µM*,2,23µM*,11%,?
NCCNC(=O)c1ccc(Cl)cc1,nt,-1%,nt,-5%,9%[56.1 µM],nt
CC1CCc2sc(C(=O)Nc3nnc(SCc4ccc(F)cc4)s3)cc2C1 (stereo not drawn),5,-25%,-10,-25%,3%,-2
CCSc1nc(-c2ccccc2)nc2c1CCCC2,3,?,13,?,-5%,16
CCOC(=O)Cc1csc(/N=C/c2c(O)n(-c3ccc(C)cc3C)c(=O)c3ccccc23)n1,6,16µM*,-13,?,1%,-13
CCOc1cc(CNc2ccc(S(N)(=O)=O)cc2)cc(Cl)c1OC,6,?,-10,?,3%,-1
Cc1ccc(C)c(S(=O)(=O)Nc2ccc3sc(C)nc3c2)c1,-1,?,12,?,0%,-1
CCOC(=O)c1c(C)[nH]c(CCC(=O)NCc2ccc(F)cc2)c1C,nt,?,nt,-26%,3%,nt
O=[N+]([O-])c1c(NCCCO)cc(SCc2ccco2)c2nonc12,-3,21µM*,-97*,15µM*,3%,15
COc1ccc(-c2ccc3c(N)c(C(=O)Nc4cc(F)ccc4C)sc3n2)cc1,nt,15µM*,nt,?,nt,nt
Cc1cc(C(=O)N2CCN(c3ccc([N+](=O)[O-])cc3)CC2)n[nH]1,20,2.6µM*,-11,3.3µM*,5%,nt
Cc1cccc(C)c1NC(=O)NC1CC2CCC(C1)N2Cc1cccs1 (stereo not drawn),0,-1%,-12,1%,-3%,7
CC12C=CC(=O)C=C1CCC1C2C(O)CC2(C)C1CCC2(O)C(=O)CO (stereo not drawn),-3,-24%,-60*,-29%,nt,-4
Cc1ccnc(NC(c2cc(C)ccc2O)c2ccc3cccnc3c2O)c1 (stereo not drawn),nt,10µM*,nt,?,nt,nt
O=C(O)Cn1c2ccccc2c2nc3ccccc3nc21,-1,-2%,6,-1%,nt,1
Cc1ccc(-c2cc(C(=O)N3CCCCC3)c3ccccc3n2)cc1C,-5,23µM*,-27,16µM*,5%,-11
Cc1csc(NC(=O)Nc2ccc(Cl)cc2)n1,0,-22%,-8,-26%,-8%,-1
COc1ccc(NC(=O)c2c(NCc3sccc3C)sc3c2CCCCC3)c(OC)c1,nt,3.3µM*,nt,3.3µM*,7%,nt
NC(=O)SCC(=O)Nc1cccc(Cl)c1,-3,?,-62*,?,-2%,5
CCCCN(CCCC)C(=O)CN(C)S(=O)(=O)c1ccc2c(c1)c(=O)n(C)c(=O)n2C,nt,?,nt,23µM*,8%,nt
O=C(CNC(=O)N1CC(=O)Nc2ccccc21)Nc1nccs1,1,12%,44,-1%,2%,6
O=C(Nc1ccc(Cl)cc1Cl)NC1CCN(S(=O)(=O)c2ccc(F)cc2)CC1,2,?,29,?,-3%,5
